15 compounds from PubChem BioAssay (NCATS) can be followed below.

Each structure is given as a SMILES string. Values joined by “and” are separate entries in the source; they are usually repeats but may differ in a detail not shown here. Equal values may be shown once. Inconclusive results are not listed. Where a structure was tested more than once in an assay, its records may differ in their call. Unmarked numbers belong to inactive results. Active and inactive are the calls of the source. Calls follow the shape of the dose curve; as a rule, active = well fitted inhibition curve with a large enough effect; inconclusive = small, poorly fitted or top-dose-only effect; inactive = flat fitted curve, though single readings scatter.

Test [1] deals with CRL-7250. In words: Cytotoxic Profiling of Annotated Libraries Using Quantitative High-Throughput Screening (AID 1296008). Particulars: Five cell lines viability, CellTiter-Glo ATP luminescence, 48-72 h; max response: active compounds read low. The method in brief: (§1)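 Compounds were pin-transferred onto cells and incubated 48 or 72 hr at 37 degree Celsius, 95% humidity. CellTiter-Glo was added, plates sat 10 min at room temperature, then ATP-coupled luminescence was imaged as the viability read-out.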

Test [2] deals with HEK293. The test is described as above. As to conditions: Five cell lines viability, CellTiter-Glo ATP luminescence, 48-72 h; max response: active compounds read low. The method in brief: as §1
In test [3] the test system is HaCat. The test is described as above. As to conditions: Five cell lines viability, CellTiter-Glo ATP luminescence, 48-72 h; max response: active compounds read low. In a few lines: as §1
The test system of test [4] is KB-3-1. The test is described as above. As to conditions: Five cell lines viability, CellTiter-Glo ATP luminescence, 48-72 h; max response: active compounds read low. The method in brief:
as §1

The test system of test [5] is NIH3T3. Described as above. As to conditions: Five cell lines viability, CellTiter-Glo ATP luminescence, 48-72 h; max response: active compounds read low. In a few lines:
as §1
For orientation: In ATP-based viability assays light output follows the ATP content of the culture.

The subject of test [6] is HACAT. Briefly: qHTS assay to identify novel small-molecules to repurpose for Merkel cell carcinoma treatment (AID 1296009). As to conditions: MCC and control cell lines, CellTiter-Glo viability, 72 h; series mostly up to 44.8 µM. The method in brief: (§2)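 Luminescence from CellTiter-Glo, read 10 min after addition at room temperature, reported viability following a 72 hr, 37 degree celsius treatment with NPC or MIPE compounds in titration; values normalized to plate controls.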

Test [7] concerns MCC-13. Described as above. As to conditions: MCC and control cell lines, CellTiter-Glo viability, 72 h; series mostly up to 46 µM. The method in brief:
as §2

The test system of test [8] is MKL-1. The description is as above. As to conditions: MCC and control cell lines, CellTiter-Glo viability, 72 h; series mostly up to 46 µM. In a few lines: as §2
Test [9] relates to MCC-26. Described as above. As to conditions: MCC and control cell lines, CellTiter-Glo viability, 72 h; series mostly up to 46 µM. The method in brief: as §2
The test system of test [10] is HEK293T. Described as above. As to conditions: MCC and control cell lines, CellTiter-Glo viability, 72 h; at 44.8 µM (top of the series) unless noted. The method in brief:
as §2
% is scaled to controls: 0 for no effect and ±100 for the full control effect; potency is read from the fitted curve at half-maximal effect.
Also: nearly all actives have a fitted effect of over 60% in size.

Take `Fc1ccc([C@@H]2CCNC[C@H]2COc2ccc3c(c2)OCO3)cc1`: the max response is -5.94% in test [1]; -24.9% in [2]; -16.5% and -9.57% in test [4]; -13.3% in [5]. Besides, the result in test [3] and in test [6] was inactive. Further, the Potency result in test [7] and in test [8] was “inactive” in each case.

For `CC12CC3CC(C)(C1)CC(N)(C3)C2`, the compound was called inactive in test [1]. Also, the max response in test [2] was -1.65% and -16.7%; in test [3], 0.352% and -2.07%; in test [4], 0.442%; in test [5], 1.33% and -0.312%. In addition, the Potency result in [7], in [9] and in [8] was “inactive” in each case.

Regarding `COc1ccc(CCN(C)CCCC(C#N)(c2ccc(OC)c(OC)c2)C(C)C)cc1OC` (stereo unspecified), the max response in test [1] is -3.47% and -1.73%; in [2], -14.8%; in test [3], -28.3%; in test [5], -15.4% and 3.75%. In addition, the result in [3] and in [6] was inactive. Also, the Potency result in test [7] and in test [8] was “inactive” throughout.

`O=c1c(-c2ccc(O)cc2)coc2cc(O)cc(O)c12`: the max response in test [1] was 4.48%; in test [2] it was -3.7%; in test [3], 0.82%; in [5], -9.8% and -21.1%. In addition, the result in test [3] and in [6] was inactive. Besides, the Potency entry in [7], in test [9] and in test [8] was “inactive” each time.

Take `CN(C)CCC=C1c2ccccc2C=Cc2ccccc21`: the max response is -6.55% in test [1]; -7.06% and -14.3% in [4]; -0.444% in test [5]. For the same compound, the Potency in test [2] is 26.4 µM (active). The result in test [3] and in [6] was inactive. The Potency result in test [7] and in test [8] was “inactive” in each case.

As to `NS(=O)(=O)c1cc2c(cc1Cl)NCNS2(=O)=O`, the compound was classed as inactive in test [1], in test [2], in test [3], in test [6] and in test [10]. For the same compound, the max response in [3] is 0.753%; in [4] it was 23% and 9.86%; in test [5] it was -2.86% and -1.17%. Moreover, the Potency entry in test [7], in test [9] and in test [8] was “inactive” each time.

`Cn1c(=O)c2c(ncn2C)n(C)c1=O`: the max response is 0.692% and -3.54% in test [1]; -13.2% and 0.976% in test [2]; 1.8% and -12.8% in [3]; 3.75% in test [4]; -9.99% and -2.17% in test [5]. For the same compound, the Potency result in [7], in test [9] and in test [8] was “inactive” throughout.

Consider `NCCc1cnc[nH]1`, for which the result in test [1], in test [2], in [5] and in test [10] was inactive. In addition, the max response was 4.08% in test [2]; -11% and 1.72% in [3]; -6.9% in test [5]. Further, the Potency result in test [7], in [9] and in test [8] was “inactive” each time.

For `CC(CCc1ccc(O)cc1)NCCc1ccc(O)c(O)c1` (stereo unspecified), the Potency in [1] is 23.7 µM (active); in [8] it was 7.5 µM (active). Also, the max response in [2] was -19%; in test [3], 0.349%; in test [5] it was -1.03% and 1.16%. For the same compound, the call in [3] and in test [6] was inactive. Besides, the Potency result in test [7] and in test [9] was “inactive” throughout.

`CN1CCC(=C2c3ccccc3CC(=O)c3sccc32)CC1`: the max response is 4.7% and -3.04% in [1]; 0.22% in test [3]; -4.06% in test [4]; -5.39% in [5]. Also, the compound was classed as inactive in test [3], in test [5] and in test [6]. The Potency entry in test [7], in test [9] and in [8] was “inactive” each time.

`Nc1c2c(nc3ccccc13)CCCC2`: the call in test [1], in test [3], in [4], in test [5] and in test [6] was inactive. Further, in test [3], the Potency is 26.4 µM (active). Besides, the Potency entry in [7] and in [8] was “inactive” each time.

As to `COc1ccccc1OCC(O)CN1CCN(CC(=O)Nc2c(C)cccc2C)CC1` (stereo unspecified), the max response in test [2] was 1.75%; in test [3], -0.555%; in [4], 4.47% and -3.97%; in [5], -5.09%. Moreover, the compound was classed as inactive in [2], in test [3], in test [5], in test [6] and in test [10]. For the same compound, the Potency entry in test [7], in [9] and in test [8] was “inactive” throughout.

As for `O=C(c1ccc(OCCN2CCCCC2)cc1)c1c(-c2ccc(O)cc2)sc2cc(O)ccc12`, the compound was classed as inactive in test [1], in [3] and in test [6]. The Potency in [3] was 16.8 µM (active); in test [5], 18.8 µM (active). Moreover, in [5], the max response is -12.5%. Also, the Potency result in test [7] and in test [8] was “inactive” each time.

As for `CC(C)NCC(O)c1ccc(O)c(O)c1` (stereo unspecified), the max response in [1] was 0.851%; in test [3], 3.14% and -18%; in test [4], 0.229%; in [5] it was -0.342% and -6.04%. Moreover, the Potency result in test [7] and in [9] was “inactive” in each case. For the same compound, the Potency in test [8] was 8.41 µM (active).

For `CCCCc1oc2ccccc2c1C(=O)c1cc(I)c(OCCN(CC)CC)c(I)c1`, the max response in test [1] is -7.04% and -18.2%; in [5], -21.3% and -20.5%. In addition, the Potency in [2] is 23.5 µM (active). For the same compound, the compound was classed as inactive in [3] and in test [6]. Moreover, the Potency entry in [7] and in [9] was “inactive” throughout.
